Assay outcomes deposited in PubChem by The Scripps Research Institute Molecular Screening Center.
Rows were chosen to be rich in hits. Some 4.6% of all compounds tested hit in one or more screens of this group.
ssDAF12 agonist: activators of S. stercoralis DAF-12 nuclear receptor; HEK293 ssDAF-12/GRIP1 lit1-tk-luc reporter, luminescence; % of 3 µM dafachronic acid response; activation, % at 6.8 µM; 370,000 tested, 1% active;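 active means activation above the mean over all tested compounds plus 3 SD, cut at about 0.9% in these data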;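 further: 0% = DMSO-only wells and 100% = 3 µM delta7-dafachronic acid wells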
DAX1 inh-1: inhibits human nuclear receptor DAX1. P51843. HEK293 Gal4-DAX1 luciferase reporter, luminescence. inhibition, % at 6.75 µM. 340,000 tested, 0.99% active;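 active means inhibition above the mean over all tested compounds plus 3 SD, cut at about 4.2% in these data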;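 further: 0% = DAX1-transfected cells with DMSO and 100% = empty-vector control cells with DMSO; inhibition shows as a rise in luminescence from relieved DAX1 repression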
Target sequence (P51843 207-470 limits assumed): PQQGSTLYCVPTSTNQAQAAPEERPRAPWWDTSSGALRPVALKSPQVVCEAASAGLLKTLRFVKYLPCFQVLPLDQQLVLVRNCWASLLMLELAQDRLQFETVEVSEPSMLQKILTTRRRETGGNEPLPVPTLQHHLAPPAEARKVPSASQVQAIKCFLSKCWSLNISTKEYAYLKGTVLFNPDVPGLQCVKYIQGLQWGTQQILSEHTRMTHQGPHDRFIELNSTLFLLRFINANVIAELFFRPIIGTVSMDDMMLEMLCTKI
Wee1 stabilizer: inhibitors of human Wee1 degradation; P30291; HeLa Luc-Wee1K328M stability, luciferase luminescence; 100% = proteasome inhibitor MG132 effect; reporter increase, % at 5 µM; 220,000 tested, 1.2% active; AID 1321;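 active means activation above the mean of all tested compounds plus 3 SD, set per screening run, cut at about 8.8% in these data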;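 further: cells exposed to compound for 20 h before luminescence read; 0% = DMSO alone and 100% = MG132 at 30 µM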
hgDAF-12 ag: agonists of H. glycines DAF-12 nuclear receptor | 370,000 tested, 1.8% active | activation, % at 6.8 µM | HEK293 GAL4-hgDAF12 UAS-luciferase reporter, agonist luminescence; normalized to butyrate control | AID 687014;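 active means activation above a cutoff set at the mean of all screened compounds plus 3 SD, cut at about 10% in these data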;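 further: 0% = DMSO wells and 100% = sodium butyrate wells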
hcDAF-12 act: activates DAF-12 receptor from parasite H. contortus | activation, % at 6.8 µM | HEK293 hcDAF-12 lit1-tk-luc reporter, luminescence; 0% DMSO, 100% Δ7-dafachronic acid | 370,000 tested, 1.4% active;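 active means activation above the mean of all tested compounds plus 3 SD, cut at about 5.5% in these data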;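 further: 100% = response to 3 µM Δ7-dafachronic acid high control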
DAX1 inh-2: inhibitors of DAX1 repression of SF-1 activated StAR promoter; HEK293T StAR-luciferase reporter, SF-1/DAX-1 repression relief; inhibition, % at 6.8 µM; 370,000 tested, 1.1% active; AID 652010;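 active means inhibition above the mean over all tested compounds plus 3 SD, cut at about 3.6% in these data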;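 further: 0% = DAX-1 cells with DMSO and 100% = cells lacking DAX-1 with DMSO; higher inhibition means more luminescence from relief of DAX-1 repression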
LXRb hcDAF ctr: LXR-beta agonism as hcDAF-12 counter-screen | 3,400 tested, under 10 active | activation, % at 6.8 µM | shares compounds with hcDAF-12 act | HEK293 Gal4-LXR tk-luc reporter, luminescence, 24 h; normalized: DMSO 0%, positive control 100%;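 active means mean percent activation of the reporter above a cutoff set as the average over tested compounds plus their standard deviation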
hcDAF12 ag: hcDAF-12 agonism, confirmation assay. activation, % at 6.8 µM. HEK293 hcDAF-12 lit1-tk-luc reporter, luminescence; % of Δ7-dafachronic acid response. AID 743032. shares compounds with hcDAF-12 act. 3,400 tested, 61% active;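 active means mean activation across triplicate tests above the threshold derived from the earlier primary screen, cut at about 5.5% in these data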;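 further: 0% = DMSO only wells and 100% = 3 µM Δ7-dafachronic acid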
hgDAF12 ag: hgDAF-12 agonism, confirmation assay; shares compounds with hgDAF-12 ag; HEK293 GAL4-hgDAF12 luciferase reporter, agonist mode; percent of butyrate response; activation, % at 6.8 µM; 3,300 tested, 80% active;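 active means mean activation over triplicate wells above the hit cutoff derived from the earlier primary screen, cut at about 11% in these data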;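 further: 0% = DMSO low control and 100% = 2 mM sodium butyrate high control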
LXRb DAF12 ctr: activates human LXR-beta, counter-screen for DAF-12 agonists. activation, % at 6.8 µM. AID 743051. HEK293 Gal4-LXR luciferase reporter, 24 h. 3,300 tested, under 10 active. shares compounds with hgDAF-12 ag;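 active means mean activation of the triplicate above a set limit carried over from the primary screen, none filed active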
The depositor's hits bear a star; · = not tested or not shown.

SMILES	ssDAF12 agonist	DAX1 inh-1	Wee1 stabilizer	hgDAF-12 ag	hcDAF-12 act	DAX1 inh-2	hgDAF12 ag	LXRb DAF12 ctr	others
COc1ccccc1N1CCN(Cc2ccc(SC)cc2)CC1	-1	-1	·	0	-2	-1	·	·
CN1C(=O)NC(=O)C(C)(C2=CCCCC2)C1=O (stereo unspecified)	-1	3	·	22*	5	3.9*	13*	0
CCOCN(C(=O)CCl)c1c(C)cccc1CC	-1	-1	·	0	-1	-3	·	·
COc1ccc2c(c1)NP(=S)(Oc1ccccc1)N2 (stereo unspecified)	0	4	0	13*	5	1	8	0
Cc1ccc(-c2nn(Cc3ccccc3)cc2C=O)cc1	0	2	9.1*	8	9.4*	3	·	·	LXRb hcDAF ctr=0;hcDAF12 ag=4
c1ccc(Cc2cnc(N3CCNCC3)nc2)cc1	-1	·	·	0	0	1	·	·
Cc1cc(C(=O)CS(=O)(=O)c2ccccc2)cc(C)c1OC(=O)N(C)C	0	3	10*	14*	4	4.0*	9	1
COc1ccc(-c2cc(=Nc3cccc(C(=O)O)c3)c3cc(C)ccc3o2)cc1	0.9*	-1	2	19*	5	3	19*	1
CC(C)Oc1ccc(C2C(C#N)=C(N)Oc3c2c(=O)oc2ccccc32)cc1 (stereo unspecified)	-1	0	-1	1	0	0	·	·
